Screens from PubChem BioAssay.
TRPM1 prom inh – inhibitors of MITF-driven TRPM1 promoter in melanoma cells | SK-MEL-5 TRPM1 promoter luciferase, 24 h | inhibition, % at 12.5 µM | 330,000 compounds, 0.83% hits;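 active = mean inhibition across replicates of 60% or more, whatever share of single replicates reaches that level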
HIF-2a inh – inhibitors of HIF-2a; 786-0 RCC cells HIF-2a reporter, luciferase luminescence, overnight; AID 624352; inhibition, % at 18.8 µM; 360,000 compounds, 0.72% hits;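 active = inhibition of the luminescence signal of 40% or more relative to plate controls, in a single-dose primary screen at 18.75 µM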
TWEAK Fn14 block – TWEAK-Fn14 signaling inhibition. TWEAK-stimulated Fn14 reporter cells, luciferase luminescence, 8 h. inhibition, % at 10 µM. 360,000 compounds, 2% hits. AID 1159606; in the data active = inhibition above about 50%
TROY signal inh – inhibitors of TROY-dependent NF-kB signaling. Q293 LMP1-TROYcd NF-kB luciferase reporter, 4 h. inhibition, % at 10 µM. 360,000 compounds, 0.98% hits. AID 1347056;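 active = compounds whose plate-normalised and pattern-corrected inhibition of the luciferase reporter signal at the single screening dose is 50% or more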
Peg3 promoter – Peg3 promoter activity inhibition; inhibition, % at 20 µM; 360,000 compounds, 1.7% hits; HeLa PEG-Prom luciferase reporter, luminescence, overnight;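 active = inhibition of at least 50% at 20 µM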
LMP1 NFkB inh – Epstein-Barr LMP1 NF-kappaB reporter inhibition; LMP1-induced NF-kappaB luciferase reporter cells, luminescence; inhibition, % at 12.5 µM; 350,000 compounds, 0.69% hits; AID 504558; in the data active = inhibition above about 41%;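 also: 0% = neutral control wells and 100% = reference inhibitor control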
Active calls of the source: *; u = inconclusive; x = no result shown. An excerpt weighted towards active compounds, which were near 4% of everything screened.

SMILES	TRPM1 prom inh	HIF-2a inh	TWEAK Fn14 block	TROY signal inh	Peg3 promoter	LMP1 NFkB inh
COc1ccc2[nH]c3c(c2c1)CCN1C(=O)C(CC(=O)NCc2ccc(OC)c(OC)c2)C[C@H](C(=O)N2CCCCC2)[C@@]31CCc1ccccc1 (stereo not given in full)	1	8	11	-4	1	13
Cn1cncc1C#Cc1c(C=O)n(C)c2ccccc12	-6	12	-21	4	16	-3
CCCCNc1c(-c2cccc(-c3cc(C(C)=O)cs3)c2)nc2cc(C)ccn12	-5	-101	24	-1	60*	3
Oc1ccc[n+](CCCCC[n+]2cccc(O)c2)c1	2	19	-1	-15	20	1
O=S(=O)(CCNC1CC1)NC1CCCCC1	-8	6	1	-3	-9	2
O=C(NC1(Cc2ccccc2)CCN(Cc2ccc(-c3ccccc3)cc2)C1=O)c1ccccc1 (stereo not given)	-1	-1	59*	62*	85*	-11
O=c1cc(-c2ccc(O)c(O)c2)oc2ccc3ccccc3c12	88*	6	92*	78*	20	52*
CN(C)C(CNc1ccc(C(F)(F)F)cn1)c1ccccc1 (stereo not given)	-18	-32	-12	2	-12	3
Cc1cccc(C(=O)NC(=S)Nc2ccc(S(=O)(=O)N3CCCCC3)cc2)c1	12	16	51*	2	7	2
COc1ccc2c(c1OC)C(=O)OC2C/C(=N\NC(N)=O)c1ccccc1 (stereo not given)	-24	14	3	-11	3	2
COC(=O)c1ccccc1NC(=O)CC(=O)Nc1ccccc1C(=O)OC	-15	-36	3	-3	-14	50*
CCCC(C)C(=O)Nc1ccc(S(=O)(=O)Nc2nccs2)cc1 (stereo not given)	2	11	18	-4	-2	-3
CCOc1ccc2[nH]c3c(N4CCN(C(=O)c5ccco5)CC4)ncnc3c2c1	x	23	7	2	32	x
COC(=O)C1(C(=O)OC)C/C=C\CCN(S(=O)(=O)c2ccccc2[N+](=O)[O-])CC1	x	-1	10	1	x	x
Cc1c(NC(=O)C(C)OC(=O)c2ccc(NC(=O)CC#N)cc2)c(=O)n(-c2ccccc2)n1C (stereo not given)	6	3	11	-6	14	-6
O=c1cc(CN2CCN(c3ccccc3)CC2)nc2scc(-c3ccccc3)n12	10	-38	42	58*	10	-4
O=C(/C=C/c1cccs1)NC(=S)Nc1ccc(S(=O)(=O)Nc2ccccc2C(F)(F)F)cc1	7	7	9	52*	22	4
Cc1cc(C)n(CC(=O)N/N=C/c2cccs2)n1	-29	-111	105*	-15	-76	-18
O=C(c1cccc(Cl)c1)N1CCCc2ccccc21	2	16	-12	17	14	6
Cc1cc(NC(=O)CSc2nc3cc(Cl)ccc3o2)no1	-7	-39	-13	-32	-114	4
CC(=O)N1CCN(c2ccc(NC(=O)c3ccc(Br)o3)cc2Cl)CC1	16	-96	-3	-11	-52	-7
O=C(O)c1ccc(Nc2ncnc3scc(-c4ccccc4)c23)cc1	10	23	55*	18	0	-6
O=C(c1cccs1)c1c[nH]cc1-c1ccccc1	x	1	7	-20	14	x
O=C(COC(=O)c1ccccc1Br)Nc1ccc2[nH]c(=O)[nH]c2c1	11	22	-10	-9	23	-12
Cc1ccc(S(=O)(=O)N[C@H](C(=O)N2CCC(C(=O)N[C@@H](CC(=O)O)C(=O)O)CC2)C(C)C)cc1	7	16	-8	3	4	74*
SMILES	TRPM1 prom inh	HIF-2a inh	TWEAK Fn14 block	TROY signal inh	Peg3 promoter	LMP1 NFkB inh
c1cncc(-c2nnc(SCc3nc4ccccc4[nH]3)o2)c1	26	-6	24	74*	26	-5
COc1ccc(N(CC(=O)NCCSCc2ccccc2C)S(=O)(=O)c2ccccc2)cc1	-14	27	27	76*	26	0
CN(C)CCCN(C(=O)c1ccc2c(c1)CCCC2)c1nc2ccc(Cl)cc2s1	-17	-4	-18	10	108*	-6
CCCNc1cc(=S)nc(N)[nH]1	13	26	5	-8	12	0
COc1ccc(C(=O)NCCn2ccc3ccccc32)cc1	-99	-148	30	43	-168	-15
COc1cccc(-c2csc(NC(=O)Nc3ccccc3)n2)c1	5	-193	86*	58*	-46	6
N=c1n(CCN2CCCC2)c2ccccc2n1CC(O)c1ccco1 (stereo not given)	-4	12	4	1	13	10
O=C(N=Nc1c(O)[nH]c2ccc(Br)cc12)c1cc(-c2cccs2)nc2ccccc12	47	-15	6	35	60*	33
COc1cc(Br)cc(/C=N/NC(=O)Cc2ccc(C(F)(F)F)cc2[N+](=O)[O-])c1O	13	18	-5	30	54*	21
CCOC(=O)C1(CCCc2ccccc2)CCN(Cc2cn(CC)nc2C)CC1	18	20	2	8	23	12
C/C(=N\NC(=O)C1CC1)c1ccc(Cl)c(Cl)c1	-21	-102	-38	-24	-51	-7
O=C(/C=C/c1ccccc1)NC(NC(=S)Nc1ccc(Cl)cc1Cl)C(Cl)(Cl)Cl (stereo not given)	8	-7	64*	28	25	1
CCN(CC)CCNC(=O)c1c(C)n(-c2ccccc2)c2cc(Br)c(OC)cc12	74*	22	-67	24	65*	-39
CC1CCN(Cc2c(C(=O)N/N=C/c3ccc(C(C)C)cc3)nnn2-c2nonc2N)CC1	-12	-5	-16	-12	65*	-19
Cc1ccc(N2Cc3ccccc3C2=O)cc1	-3	-178	53*	-14	-179	14
CC(=O)Nc1cccc(NC(=O)CSc2ncc(C(=O)Nc3ccc(F)cc3)c(=O)n2C)c1	47	-14	11	13	-19	-8
Cc1ccc(S(=O)(=O)NC(=NCC(=O)O)c2ccc(F)cc2)cc1	1	9	4	6	1	1
COc1cc(C(=O)NC2CCN(C)CC2)ccc1Nc1ncc2c(n1)N(C1CCCCC1)CCC(=O)N2C	u	-37	-14	-5	91*	7
COc1ccc(CNC(=O)C2CC(=O)N(c3ccc(OCC(=O)N4CCCCC4)cc3)C2)cc1 (stereo not given)	2	10	13	58*	17	3
Cc1ccc(C2C3=C(CC(C)(C)CC3=O)NC3=C2C(=O)CC(C)(C)C3)o1	9	11	84*	x	4	-6
CC(C)CC(NC(N)=O)C(=O)Nc1ccc2c(c1)OCO2 (stereo not given)	-24	-105	-12	-27	-63	-7
O=C(Oc1ccc(Br)cc1C(=O)/C=C/c1ccccc1F)c1ccco1	15	19	29	37	50*	-5
